Results filed as inconclusive are left out. Entries that show only a call come without a potency. Activity calls are given as the source filed them. The call rests on the fitted dose curve; in most records, active means well fitted cell-killing curve with a large enough effect; inconclusive means small, poorly fitted or top-dose-only effect; inactive means flat fitted curve, though single readings scatter.

The nature of one assay: Cell Viability - LYMP2-006 (AID 978). Further: nearly all actives have a fitted effect of over 60% in size. Further: potency means the concentration at half of the fitted maximal effect. To be noted: LYMP2-006 lymphoblastoid cell viability, qHTS; series mostly up to 92.2 µM. The method in brief: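 Cells are seeded at 2500 per well and rested 5 hr at 37 C. Compounds are added across a concentration series for 24 hr at 37 C, after which ATP is quantified by luciferase luminescence.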
Background: In qHTS, concentration-response curves come from the screen itself.
For `COc1ccc(CN(CCN(C)C)c2ccccn2)cc1`, the Potency entry is “inactive”.

With `NC(=Nc1ccccc1)Nc1ccccc1`, the Potency entry was “inactive”.

For the molecule `CN=C(NC#N)NCCSCc1nc[nH]c1C`, the Potency result was “inactive”.

With `CCCCNC(=O)NS(=O)(=O)c1ccc(C)cc1`, the Potency entry was “inactive”.

`COc1cc(Cc2cnc(N)nc2N)cc(OC)c1OC`: the Potency entry was “inactive”.

Turning to `NC(=O)N1c2ccccc2C=Cc2ccccc21`, the Potency result was “inactive”.

Consider `Nc1nc(N)c2nc(-c3ccccc3)c(N)nc2n1`, for which the Potency result is “inactive”.

Turning to `O=c1[nH]c(=O)n([C@H]2C[C@H](O)[C@@H](CO)O2)cc1Br`, the Potency entry was “inactive”.

Regarding `CCCCOCCOCCOCc1cc2c(cc1CCC)OCO2`, the Potency entry is “inactive”.

`Nc1ncn([C@@H]2O[C@H](CO)[C@@H](O)[C@H]2O)c(=O)n1`: the Potency was 15.8 µM (active).

A further assay in a line: Cell Viability - LYMP2-007 (AID 979).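 Further: cells exposed to compound for 24 h before reading; nearly all actives have a fitted effect of over 60% in size.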 To be noted: LYMP2-007 lymphoblastoid cell viability; series mostly up to 92.2 µM. The source says:
NIH Chemical Genomics Center [NCGC]
NIH Molecular Libraries Screening Centers Network [MLSCN]
National Institutes of Environmental Health Sciences [NIEHS]
National Toxicology Program [NTP]
We have developed a 1536-well cell-based assay for quantitative high throughput screening (qHTS) against a number of cell lines to determine in vitro cytotoxicity of small molecules. This particular assay uses a human lymphoblastoid cell line (LYMP2-007) purchased from Coriell Institute for Medical Research.
NCGC Assay Protocol Summary:
The CellTiter-Glo luminescent cell viability assay (Promega) is a homogeneous method to measure the number of viable cells in culture. The end point readout of this assay is based on quantitation of intracellular ATP, an indicator of metabolic activity, using the luciferase reaction. Luciferase catalyzes the oxidation of beetle Luciferin to oxyluciferin and light in the presence of ATP. The luminescent signal is proportional to amount of ATP present.
Using the CellTiter-Glo luminescent cell viability assay, the amount of cellular ATP was measured in the lymphoblastoid cell line with complete culture medium following compound treatment for 24 hours. The assay was performed in opaque white Kalypsys 1536-well plates. In the screen, tetraoctylammonium bromide was used as positive control. Library compounds were measured for their ability to cause acute toxicity in the cell line, as reflected by a decrease in intracellular ATP levels, in a concentration-dependent manner. […] AC50 values were determined from concentration-response data modeled with the standard Hill equation.
qHTS protocol for CellTiter Glo lymphoblastoid cellular assay
[Step] [Parameter] [Value] [Description]
1. Reagent; 5 uL; 2500 lymphoblastoid cells/well
2. Time; 5 hr; 37 C incubation
4. Controls; 23 nL; Tetraoctylammonium bromide 6.4pM to 92 uM
5. Time; 24 hr; 37 C incubation
6. Reagent; 5 uL; CellTiter Glo reagent
7. Time; 30 min; Room Temperature
8. Detection; Luminescence; Viewlux plate reader
Keywords: cell viability, cytotoxicity, lymphoblastoid cell line, luminescence, NTPHTS, NTPHTS_NCGC, NIEHS, DSSTox, MLSMR, MLSCN, NIH Roadmap, qHTS, NCGC
Regarding `COc1ccc(CN(CCN(C)C)c2ccccn2)cc1`, the outcome was inactive.

Take `NC(=Nc1ccccc1)Nc1ccccc1`: the outcome was inactive.

On to `CN=C(NC#N)NCCSCc1nc[nH]c1C`, for which the molecule was called inactive.

`CCCCNC(=O)NS(=O)(=O)c1ccc(C)cc1`: the molecule was called inactive.

`COc1cc(Cc2cnc(N)nc2N)cc(OC)c1OC`: the call was inactive.

As to `NC(=O)N1c2ccccc2C=Cc2ccccc21`, the molecule was called inactive.

With `O=c1[nH]c(=O)n([C@H]2C[C@H](O)[C@@H](CO)O2)cc1Br`, the result was inactive.

For `CCCCOCCOCCOCc1cc2c(cc1CCC)OCO2`, the call was inactive.

Another assay in a line: Cell Viability - LYMP2-008 (AID 980). Further: nearly all actives have a fitted effect of over 60% in size. To be noted: LYMP2-008 lymphoblastoid cell viability, qHTS; series mostly up to 92.2 µM. A digest of the protocol:
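Cytotoxicity determined from ATP-dependent luciferase luminescence (CellTiter-Glo) following 24 h compound exposure of human lymphoblastoid LYMP2-008 cells at 37 C. Concentration-response data fitted to the Hill equation to give AC50.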
As for `COc1ccc(CN(CCN(C)C)c2ccccn2)cc1`, the call was inactive.

With `NC(=Nc1ccccc1)Nc1ccccc1`, the outcome was inactive.

Take `CN=C(NC#N)NCCSCc1nc[nH]c1C`: the molecule was called inactive.

For the molecule `CCCCNC(=O)NS(=O)(=O)c1ccc(C)cc1`, the call was inactive.

As for `COc1cc(Cc2cnc(N)nc2N)cc(OC)c1OC`, the call was inactive.

`NC(=O)N1c2ccccc2C=Cc2ccccc21`: the molecule was called inactive.

As for `Nc1nc(N)c2nc(-c3ccccc3)c(N)nc2n1`, the result was inactive.

Regarding `O=c1[nH]c(=O)n([C@H]2C[C@H](O)[C@@H](CO)O2)cc1Br`, the molecule was classed as inactive.

In the case of `CCCCOCCOCCOCc1cc2c(cc1CCC)OCO2`, the result was inactive.

The next assay in a line: Cell Viability - LYMP2-010 (AID 981).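 Further: cells exposed to compound for 24 hours at 37 °C; nearly all actives have a fitted effect of over 55% in size.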 Further: potency means the concentration at half of the fitted maximal effect. Particulars: LYMP2-010 lymphoblastoid cell viability, qHTS; series mostly up to 92.2 µM. A digest of the protocol: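 CellTiter-Glo ATP luminescence measured cytotoxicity after 24 h compound exposure at 37 C. LYMP2-010 cells were seeded at 2500/well, with tetraoctylammonium bromide as control; concentration-response curves gave AC50 values by the Hill equation.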
On to `COc1ccc(CN(CCN(C)C)c2ccccn2)cc1`, for which the Potency result was “inactive”.

Turning to `NC(=Nc1ccccc1)Nc1ccccc1`, the Potency result was “inactive”.

For `CN=C(NC#N)NCCSCc1nc[nH]c1C`, the Potency result was “inactive”.

Regarding `CCCCNC(=O)NS(=O)(=O)c1ccc(C)cc1`, the Potency result is “inactive”.

`COc1cc(Cc2cnc(N)nc2N)cc(OC)c1OC`: the Potency entry was “inactive”.

For the molecule `NC(=O)N1c2ccccc2C=Cc2ccccc21`, the Potency entry is “inactive”.

Take `O=c1[nH]c(=O)n([C@H]2C[C@H](O)[C@@H](CO)O2)cc1Br`: the Potency entry is “inactive”.

As for `CCCCOCCOCCOCc1cc2c(cc1CCC)OCO2`, the Potency entry was “inactive”.

For `Nc1ncn([C@@H]2O[C@H](CO)[C@@H](O)[C@H]2O)c(=O)n1`, the Potency was 15.8 µM (active).

The nature of another assay: Cell Viability - LYMP2-012 (AID 982).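 Further: cellular ATP by luciferase luminescence where a drop means cytotoxicity; cells exposed to compound for one day before reading; nearly all actives have a fitted effect of over 55% in size.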 Further: potency means the concentration at half of the fitted maximal effect. To be noted: LYMP2-012 lymphoblastoid cell viability qHTS; series mostly up to 92.2 µM.
`COc1ccc(CN(CCN(C)C)c2ccccn2)cc1`: the Potency result was “inactive”.

As to `NC(=Nc1ccccc1)Nc1ccccc1`, the Potency result was “inactive”.

With `CN=C(NC#N)NCCSCc1nc[nH]c1C`, the Potency entry is “inactive”.

On to `CCCCNC(=O)NS(=O)(=O)c1ccc(C)cc1`, for which the Potency entry was “inactive”.

For the molecule `COc1cc(Cc2cnc(N)nc2N)cc(OC)c1OC`, the Potency result is “inactive”.

As for `NC(=O)N1c2ccccc2C=Cc2ccccc21`, the Potency result was “inactive”.

With `Nc1nc(N)c2nc(-c3ccccc3)c(N)nc2n1`, the Potency result is “inactive”.

For the molecule `O=c1[nH]c(=O)n([C@H]2C[C@H](O)[C@@H](CO)O2)cc1Br`, the Potency entry was “inactive”.

Turning to `CCCCOCCOCCOCc1cc2c(cc1CCC)OCO2`, the Potency entry was “inactive”.

For the molecule `Nc1ncn([C@@H]2O[C@H](CO)[C@@H](O)[C@H]2O)c(=O)n1`, the Potency was 15.8 µM (active).

The next assay in a line: Cell Viability - LYMP2-014 (AID 983). Further: nearly all actives have a fitted effect of over 50% in size. To be noted: LYMP2-014 lymphoblastoid cells, viability qHTS; series mostly up to 92.2 µM. A digest of the protocol: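 Intracellular ATP loss, read by luciferase luminescence, measures acute cytotoxicity after 24 h compound exposure of lymphoblastoid LYMP2-014 cells (2500/well, 37 C). Concentration-response data fitted to the Hill equation for AC50.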
With `COc1ccc(CN(CCN(C)C)c2ccccn2)cc1`, the call was inactive.

On to `NC(=Nc1ccccc1)Nc1ccccc1`, for which the molecule was classed as inactive.

As to `CN=C(NC#N)NCCSCc1nc[nH]c1C`, the molecule was classed as inactive.

As for `CCCCNC(=O)NS(=O)(=O)c1ccc(C)cc1`, the outcome was inactive.

In the case of `COc1cc(Cc2cnc(N)nc2N)cc(OC)c1OC`, the outcome was inactive.

Take `NC(=O)N1c2ccccc2C=Cc2ccccc21`: the molecule was called inactive.

Take `Nc1nc(N)c2nc(-c3ccccc3)c(N)nc2n1`: the call was inactive.

As for `O=c1[nH]c(=O)n([C@H]2C[C@H](O)[C@@H](CO)O2)cc1Br`, the outcome was inactive.

With `CCCCOCCOCCOCc1cc2c(cc1CCC)OCO2`, the molecule was classed as inactive.

The nature of another assay: Cell Viability - LYMP2-016 (AID 984).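 Further: cells exposed to compound for 24 hours at 37 °C; nearly all actives have a fitted effect of over 55% in size.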 Particulars: LYMP2-016 lymphoblastoid cell viability, qHTS; series mostly up to 92.2 µM. The method in brief: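 Cells were seeded at 2500 per well and rested 5 hr before a 24 hr compound exposure at 37 C. Viability was then gauged as cellular ATP by luciferase luminescence, with AC50 values fitted to the Hill equation.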
`COc1ccc(CN(CCN(C)C)c2ccccn2)cc1`: the molecule was classed as inactive.

On to `NC(=Nc1ccccc1)Nc1ccccc1`, for which the result was inactive.

As for `CN=C(NC#N)NCCSCc1nc[nH]c1C`, the molecule was classed as inactive.

With `CCCCNC(=O)NS(=O)(=O)c1ccc(C)cc1`, the molecule was called inactive.

Regarding `COc1cc(Cc2cnc(N)nc2N)cc(OC)c1OC`, the molecule was called inactive.

Regarding `NC(=O)N1c2ccccc2C=Cc2ccccc21`, the call was inactive.

In the case of `Nc1nc(N)c2nc(-c3ccccc3)c(N)nc2n1`, the result was inactive.

In the case of `O=c1[nH]c(=O)n([C@H]2C[C@H](O)[C@@H](CO)O2)cc1Br`, the outcome was inactive.

Take `CCCCOCCOCCOCc1cc2c(cc1CCC)OCO2`: the outcome was inactive.

A short description of the next assay: Cell Viability - LYMP2-018 (AID 985). Further: nearly all actives have a fitted effect of over 50% in size. Further: potency means the concentration at half of the fitted maximal effect. Particulars: LYMP2-018 lymphoblastoid cells, viability (qHTS); series mostly up to 92.2 µM. The method in brief: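 Viability read as CellTiter-Glo luminescence (cellular ATP) after 24 hr compound exposure at 37 C of 2500 LYMP2-018 lymphoblastoid cells/well, pre-plated 5 hr. Hill-equation modelling gave AC50.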
For `COc1ccc(CN(CCN(C)C)c2ccccn2)cc1`, the Potency result is “inactive”.

For `NC(=Nc1ccccc1)Nc1ccccc1`, the Potency result was “inactive”.

As to `COC(=O)[C@H]1[C@H]2C[C@@H]3c4[nH]c5cc(OC)ccc5c4CCN3C[C@H]2C[C@@H](OC(=O)c2cc(OC)c(OC)c(OC)c2)[C@@H]1OC`, the Potency was 50.1 µM (active).

In the case of `CN=C(NC#N)NCCSCc1nc[nH]c1C`, the Potency result is “inactive”.

On to `CCCCNC(=O)NS(=O)(=O)c1ccc(C)cc1`, for which the Potency result was “inactive”.

On to `COc1cc(Cc2cnc(N)nc2N)cc(OC)c1OC`, for which the Potency entry is “inactive”.

For the molecule `NC(=O)N1c2ccccc2C=Cc2ccccc21`, the Potency result is “inactive”.

As for `Nc1nc(N)c2nc(-c3ccccc3)c(N)nc2n1`, the Potency entry is “inactive”.

For the molecule `O=c1[nH]c(=O)n([C@H]2C[C@H](O)[C@@H](CO)O2)cc1Br`, the Potency result was “inactive”.

Take `CCCCOCCOCCOCc1cc2c(cc1CCC)OCO2`: the Potency entry is “inactive”.

With `Nc1ncn([C@@H]2O[C@H](CO)[C@@H](O)[C@H]2O)c(=O)n1`, the Potency is 7.94 µM (active).

The values above are taken from PubChem BioAssay (NCATS).
